MCF10A rereplic – induces DNA re-replication in MCF 10a normal breast cells. MCF 10A DNA re-replication, Hoechst nuclear intensity, 48 h. hit rate 2.9% among 350,000. AID 624296. Potency, µM (titrated, usually from 46.1 µM), actives largely listed as activators; also: nearly all actives have a fitted effect of over 50% in size
SW480 rereplic – DNA re-replication induction in SW480 cells | SW480 DNA re-replication, Hoechst DNA content imaging, 48 h | Potency, µM (highest dose often 46.1 µM), usual class: activators | hit rate 1.8% among 340,000; also: nearly all actives have a fitted effect of over 55% in size
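SW480 cells exposed to compounds for 48 hr at 37 C, 5% CO2, then Hoechst-stained 40 min. Nuclear DNA content imaged by fluorescence scanning (405 nm excitation, 500-530 nm emission); re-replication scored as increased high-intensity nuclei.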
IL1B secr inh – blocks inflammasome-driven IL-1 beta release; activity change, % at 57.5 µM; THP-1 LPS/ATP IL-1B secretion, AlphaLISA, 16 h; stronger effect = lower value; hit rate 4.7% among 360,000; AID 743279; in the data active = activity change below about -50%; inconclusive = mostly about -30% to -49%
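THP-1 cells pretreated 1 hr with compounds (up to 57.5 uM final), then stimulated with LPS (250 ng/mL final) plus ATP (1.25 mM final); secreted IL-1B measured by AlphaLISA after 16 hr, decreased signal indicating inhibition.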
RORg inh – inhibitors of mouse ROR gamma transcriptional activity. hit rate 5.4% among 310,000. AID 2551. Potency, µM (highest dose often 53.6 µM), most hits filed as inhibitors. Drosophila S2 Gal4-RORgamma UAS-luciferase reporter, 20 h; also: nearly all actives have a fitted effect of over 60% in size
Target sequence (P51450 whole entry, looked up, the tested form may be a part): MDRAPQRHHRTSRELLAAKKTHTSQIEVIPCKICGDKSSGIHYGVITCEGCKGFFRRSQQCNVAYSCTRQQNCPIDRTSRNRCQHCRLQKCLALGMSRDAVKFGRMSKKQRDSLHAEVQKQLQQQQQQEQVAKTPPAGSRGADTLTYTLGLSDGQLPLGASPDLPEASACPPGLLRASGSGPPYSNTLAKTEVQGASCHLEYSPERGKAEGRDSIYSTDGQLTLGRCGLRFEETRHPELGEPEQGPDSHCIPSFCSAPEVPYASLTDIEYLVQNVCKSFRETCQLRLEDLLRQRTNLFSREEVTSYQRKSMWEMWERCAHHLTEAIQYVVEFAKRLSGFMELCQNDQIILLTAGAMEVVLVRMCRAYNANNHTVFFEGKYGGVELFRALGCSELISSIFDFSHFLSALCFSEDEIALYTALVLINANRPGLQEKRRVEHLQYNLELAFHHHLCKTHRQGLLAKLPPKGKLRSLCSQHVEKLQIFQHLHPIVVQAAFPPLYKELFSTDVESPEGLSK
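Read-out: Photinus luciferase luminescence; inhibitors lower reporter signal. Insect Schneider cells with Gal4-ROR gamma fusion under metallothionein promoter, UAS reporter; 700 uM final copper sulfate induction, 20 hr, ambient temperature.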
VP16 counter – Gal4-VP16 reporter inhibition counter-screen; Drosophila S2 Gal4-VP16 UAS-luciferase, luminescence, 20 h; Potency, µM (doses to about 53.6 µM), actives largely listed as inhibitors; hit rate 3.5% among 310,000;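 also: Gal4-VP16 expression switched on by copper sulfate through the metallothionein promoter; nearly all actives have a fitted effect of over 50% in size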
Each line names hits and unclear results; the compound was inactive in the other large screens. Only some compounds are listed: those with a hit (about 11% of all), similar ones and a draw of the others. Unless noted, calls follow the shape of the dose curve; as a rule, active = well fitted curve in the direction sought with a large enough effect; inconclusive = small, poorly fitted or top-dose-only effect, or another doubt; inactive = no such curve, though single readings can be large; an effect the other way counts as inactive or inconclusive.

OC(c1ccccc1)(c1nc(/C=C/c2ccc(C(F)(F)F)cc2)cs1)C(F)(F)F (configuration not stated)	none (no result: MCF10A rereplic, SW480 rereplic, RORg inh, VP16 counter)
Cc1cc(SCC(=O)Nc2ccc(O)cc2)n2ncc(-c3ccccc3)c2n1	MCF10A rereplic inconclusive, SW480 rereplic inconclusive, IL1B secr inh -51.1
O=C(CCCn1c(=O)[nH]c2ccccc2c1=O)N1CCN(c2ccccn2)CC1	none
Cn1nccc1C(=O)N/N=C/c1c(O)ccc2ccccc12	MCF10A rereplic 16µM, SW480 rereplic inconclusive, RORg inh 3.2µM, VP16 counter 2.8µM
Cc1sc2nc(SCC(=O)N(C)c3ccccc3)n(C)c(=O)c2c1C	none
O=C(O)c1ccc(N2C(=O)c3[nH]nc(-c4ccccc4)c3C2c2ccccc2)cc1 (configuration not stated)	none
Cc1ccc(C)c(N2CCN(C(=O)CN3C(=S)NC(C)(C)CC3C)CC2)c1 (configuration not stated)	RORg inh 7.9µM, VP16 counter inconclusive
CCC(=O)c1ccc(OCC(O)CNCc2ccc(F)cc2)cc1 (configuration not stated)	RORg inh inconclusive
O=C1Cc2ccccc2Sc2cc(OCCCN3CCCCC3)ccc21	MCF10A rereplic inconclusive, SW480 rereplic 23µM
COC(=O)c1cccc(NC(=S)NCc2ccc(F)cc2)c1	RORg inh 10µM, VP16 counter inconclusive
Cn1cc(/C=N/Nc2ccccc2)c2ccccc21	MCF10A rereplic inconclusive, SW480 rereplic inconclusive
CC1CCN(C(=O)CN2C(=O)C(=O)N(C(C)C)C2=O)c2ccccc2S1 (configuration not stated)	none (no result: RORg inh, VP16 counter)
O=C(Nc1nc2ccccc2[nH]1)NC1CCCCC1	RORg inh 11µM, VP16 counter inconclusive
COc1ccc(C(=O)Nc2ccc(Cl)cc2C(=O)NCCN2CCOCC2)cc1	IL1B secr inh -55.6
Cc1cc(N)c2ccccc2[n+]1CCCCCCCCCC[n+]1c(C)cc(N)c2ccccc21	RORg inh inconclusive, VP16 counter inconclusive (no result: IL1B secr inh)
O/N=C/c1cn(-c2ccccc2)nc1-c1ccc2c(c1)OCCO2	IL1B secr inh -88.4
CCOCCCNCc1cc(Br)ccc1OCc1ccccc1	IL1B secr inh -60, RORg inh inconclusive
COc1ccc(CN(CC2CCCO2)S(=O)(=O)c2ccc(-n3cnnn3)c(OC)c2)cc1 (configuration not stated)	none
Brc1ccc(OCc2ccccc2)c(CNCC2CCCO2)c1 (configuration not stated)	none
CCCN1C2CCCC1CC(NC(=S)Nc1cccc(C)c1C)C2 (configuration not stated)	IL1B secr inh inconclusive
Cc1ccc(C)n1-c1cccc(NC(=O)c2ccccc2)c1	MCF10A rereplic inconclusive, SW480 rereplic inconclusive, VP16 counter inconclusive
Cc1ccc(Cl)cc1NC(=O)C1CC1c1ccccc1 (configuration not stated)	none
COCCCNC(=O)c1cc2c(=O)n(C)c3ccccc3c2n1C	SW480 rereplic inconclusive
Fc1ccc(C2CC(c3cccs3)=NN2C(=S)Nc2ccccc2)cc1 (configuration not stated)	RORg inh 7.94µM
CC1(C)CC(=O)C(C2C3=C(CC(C)(C)CC3=O)Oc3ccc4ccccc4c32)C(=O)C1 (configuration not stated)	MCF10A rereplic inconclusive, SW480 rereplic inconclusive, IL1B secr inh -72
COc1ccc(-n2nnnc2SCC(=O)c2cccc(OC)c2)cc1	MCF10A rereplic inconclusive, VP16 counter inconclusive
CN(C)CC1CCC/C(=C/c2ccc(Cl)cc2)C1=O (configuration not stated)	MCF10A rereplic 18µM, SW480 rereplic inconclusive (no result: RORg inh, VP16 counter)
Nc1nc(Cl)cc(NCCc2ccccc2)n1	RORg inh inconclusive (no result: MCF10A rereplic, SW480 rereplic, IL1B secr inh)
O=c1c2ccccc2oc2ccc(C#CC3(O)CCCCC3)cc12	MCF10A rereplic inconclusive (no result: RORg inh, VP16 counter)
C=C1CCC2[C@](C)(CO)[C@H](O)CC[C@@]2(C)[C@@H]1C/C=C1/C(=O)OC[C@H]1O (some centres not stated)	none (no result: MCF10A rereplic, SW480 rereplic, IL1B secr inh)
Cc1cccc(C)c1NC(=O)NNC(=O)c1cc(C(C)(C)C)nn1Cc1ccccc1	none
COc1ccc(-c2cn(-c3ccc(OC)cc3)c3[n+]2-c2ccccc2CC3)cc1	IL1B secr inh -59, RORg inh inconclusive, VP16 counter 4.5µM
Cc1cc(F)ccc1OC1C=CC(c2ccc3c(c2)OCO3)OC1CO (configuration not stated)	none (no result: MCF10A rereplic, SW480 rereplic, IL1B secr inh)
N#CC1=C2SCC(O)(c3ccccc3)N2C(=O)CC1c1ccccc1F (configuration not stated)	MCF10A rereplic 23.1µM, SW480 rereplic inconclusive, IL1B secr inh inconclusive
